Results reported in PubChem BioAssay AID493170 (National Center for Advancing Translational Sciences (NCATS), 2011).
Results filed as inconclusive are left out. A call without a number means that no potency is given here. Active and inactive are the calls of the source. Calls come from the whole dose curve; as a rule, active = well fitted inhibition curve with a large enough effect; inconclusive = small, poorly fitted or top-dose-only effect, or effect the other way; inactive = flat fitted curve, though single readings scatter.

target: Ubiquitin carboxyl-terminal hydrolase 2 (Homo sapiens) (UniProt O75604); assay: Ub-rhodamine 110 based assay for inhibitors Ubiquitin-specific Protease USP2a; details: USP2a Ub-rhodamine110 cleavage, fluorescence; series mostly up to 38.3 µM; note: nearly all actives have a fitted effect of over 50% in size
Sequence (O75604 whole entry, looked up): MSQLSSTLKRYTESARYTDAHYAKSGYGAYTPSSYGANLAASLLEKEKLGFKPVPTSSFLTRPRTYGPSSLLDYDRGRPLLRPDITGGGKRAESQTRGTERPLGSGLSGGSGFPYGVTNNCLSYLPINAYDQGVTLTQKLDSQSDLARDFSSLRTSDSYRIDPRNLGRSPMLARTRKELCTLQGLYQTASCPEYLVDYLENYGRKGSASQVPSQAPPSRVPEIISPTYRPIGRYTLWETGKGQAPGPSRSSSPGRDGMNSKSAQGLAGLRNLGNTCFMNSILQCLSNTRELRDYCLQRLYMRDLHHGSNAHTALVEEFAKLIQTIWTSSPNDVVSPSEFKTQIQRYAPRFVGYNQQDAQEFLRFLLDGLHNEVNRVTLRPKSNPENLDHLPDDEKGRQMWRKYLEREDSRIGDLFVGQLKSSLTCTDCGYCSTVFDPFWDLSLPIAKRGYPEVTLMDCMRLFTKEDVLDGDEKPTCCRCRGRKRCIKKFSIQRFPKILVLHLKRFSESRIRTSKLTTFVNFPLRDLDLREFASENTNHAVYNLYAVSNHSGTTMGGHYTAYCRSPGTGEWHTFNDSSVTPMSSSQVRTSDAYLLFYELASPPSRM
In short: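 Kinetic fluorescence (485/531 nm) read each minute over 7 min after adding Ub-Rhod110 (150 nM final) to USP2a (5 nM final). The enzyme had 30 min RT exposure to compounds beforehand in Tris pH 8.0 buffer with CaCl2, CHAPS and beta-ME.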
Potency is the fitted concentration of half-maximal effect.

Row | SMILES | Potency
1 | CN(C)S(=O)(=O)c1ccc(C(=O)NCCN=C2NS(=O)(=O)c3ccccc32)cc1 | inactive
2 | CC(=O)N1c2c(cc(Br)cc2S(=O)(=O)NCc2cccnc2)CC1C (centres undefined) | inactive
3 | CCCn1c(NC(=O)c2ccc(Br)cc2)nc2ccccc21 | inactive
4 | COC(=O)c1ccc(CSc2ncnc3ccccc23)o1 | inactive
5 | CCOC(=O)c1c(C)c(C(=O)O)n(C)c1C | inactive
6 | C[C@H](CO)N1C[C@H](C)[C@@H](CN(C)S(=O)(=O)c2cccs2)Oc2c(NC(=O)Nc3ccc4c(c3)OCO4)cccc2C1=O | inactive
7 | CC(C)(C)OC(=O)C[C@H]1C/C=C\C[C@H](CC(=O)N(CCO)Cc2ccccc2)C(=O)NC[C@H](c2ccccc2)OC1=O | inactive
8 | CCOc1ccc(NC(=O)CSc2nnc(Cn3c(=O)sc4ccccc43)n2C)cc1 | inactive
9 | Cc1onc(-c2ccccc2)c1C(=O)N1CCN(C)CC1 | inactive
10 | CSc1ccc(NC(=O)CSc2nc3[nH]c(=O)cc(O)c3s2)cc1 | 5.62 µM (active)
11 | Cc1cc(=O)oc(C)c1C(=O)NCCc1ccccc1 | inactive
12 | C/C(Cn1nnc2ccccc21)=N\OC(=O)c1ccccc1C | inactive
13 | Cc1ccc(/C=C/S(=O)(=O)N2CCC(C(=O)O)CC2)cc1 | inactive
14 | CC(C)c1ccc(C2=C(O)c3ccccc3C(=O)C2=O)cc1 | inactive
15 | Cc1cc(SCC(=O)Nc2ccccc2)nc(C)n1 | inactive
16 | Cc1ccc2nc(NCCCNC(=O)c3cnccn3)c(C#N)cc2c1 | inactive
17 | O=C(/C=N/O)NCc1cccnc1 | inactive
18 | O=C(COC(=O)c1cc(-c2ccc(Cl)s2)nc2ccccc12)NCc1ccco1 | 11.2 µM (active)
19 | O=C(N/N=C/c1ccc(-c2ccc(Cl)c(C(=O)O)c2)o1)c1cc2c(ccc3ccccc32)o1 | 10 µM (active)
20 | COc1ccc(-c2cc(C(F)(F)F)nc(S(C)(=O)=O)n2)cc1 | inactive

Row | SMILES | Potency
21 | COc1ccc(CN(Cc2cc3cc(C)ccc3[nH]c2=O)C(=O)N(C)C)cc1 | inactive
22 | O=C(NCCN1C(=O)CSC1=O)C1CC(=O)N(c2ccccc2)C1 (centres undefined) | inactive
23 | CCN(CC)S(=O)(=O)c1ccc(Cl)c(NC(=O)COC(=O)c2c(C)noc2C)c1 | inactive
24 | O=C(NC1CCCC1)C1C2C=CC(C2)C1C(=O)N1CCOCC1 (centres undefined) | inactive
25 | Cc1ccc(C(=O)N(c2c(C)n(C)n(-c3ccccc3)c2=O)C(C)C)cc1 | inactive
26 | CCOc1ccc(C=NNc2ccc(S(=O)(=O)Nc3ccccc3C(=O)O)cc2[N+](=O)[O-])cc1 | 2.82 µM (active)
27 | COc1ccc(-c2csc(N3CCN(C(=O)c4ccco4)CC3)n2)cc1 | inactive
28 | CCc1c(O)nc(SCC(=O)Nc2ccccc2OC)[nH]c1=O | inactive
29 | O=C(Nc1cccc(Cl)c1)Nc1nnc(CC2=CCCCC2)s1 | inactive
30 | CN1CCN(S(=O)(=O)c2ccc(N3CCN(S(=O)(=O)/C=C/c4ccccc4)CC3)nc2)CC1 | inactive
31 | COc1ccc(CCn2c(O)cc3nn(-c4nc5ccccc5s4)c(=O)c-3c2C)cc1 | 5.62 µM (active)
32 | Oc1c(Cl)cc(Cl)c(Cl)c1Cc1c(O)c(Cl)cc(Cl)c1Cl | 3.16 µM (active)
33 | COc1ccc(NC(=O)CN(Cc2ccccc2)S(C)(=O)=O)cc1 | inactive
34 | COC(=O)c1[nH]c2cc(OC)ccc2c1N | inactive
35 | O=C(NN=Cc1ccc(N2CCOCC2)s1)c1ccc([N+](=O)[O-])cc1 | inactive
36 | C=C1c2cccc(O)c2C(=O)C2C(=O)[C@]3(O)C(=O)C(C(N)=O)C(=O)[C@@H](N(C)C)[C@@H]3[C@@H](O)[C@H]12 (some centres undefined) | 8.91 µM (active)
37 | O=C(Nc1ccc2nc(-c3ccco3)c(-c3ccco3)nc2c1)N1CCN(c2ccccn2)CC1 | 3.55 µM (active)
38 | CC(C)c1ccc2c(c1)c(SC(C)(C)C)c(CC(C)(C)C(=O)O)n2Cc1ccc(Cl)cc1 | 7.08 µM (active)
39 | Cc1cccc(Nc2nc(NCc3ccco3)c3ccccc3n2)c1 | inactive
